Data taken from PubChem BioAssay AID1159580 (chemical genetic matrix, 2015).
The campaign covered roughly 5,500 compounds. About 2,000 (36%) were called active. Roughly 18% stayed inconclusive and do not appear here. Cut-off read from the data, not from the text of the source: active = normalized growth mostly below about 0.91 (no sharp cut-off); inconclusive = no clear call, values can overlap the other calls; inactive = mostly above about 0.92. The list shows a part of the results.

Experiment: chemical genetic growth profiling, strain panel (AID 1159580);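 note: tested at 20 µM; growth read once vehicle control cultures reached saturation at 30 °C; 1 = growth at the plate median or of vehicle wells; lower values mean less growth of the strain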
Conditions: growth OD

Measured: normalized growth

NC[C@@H]1O[C@H](O[C@@H]2[C@@H](CO)OC(O[C@@H]3[C@@H](O)[C@H](N)C[C@H](N)[C@H]3O[C@H]3O[C@H](CO)[C@@H](O)[C@H](O)[C@H]3N)[C@@H]2O)[C@H](N)[C@@H](O)[C@@H]1O (stereo partly drawn)
inactive: S. cerevisiae deletion strains, locus YJR043C, strain POL32, stronger effect = lower value 0.936 | S. cerevisiae deletion strains, locus YJR066W, strain TOR1, stronger effect = lower value 0.945 | S. cerevisiae deletion strains, locus YKL009W, strain mrt4, stronger effect = lower value 0.982 | S. cerevisiae deletion strains, locus YKL068W, stronger effect = lower value 0.993 | S. cerevisiae deletion strains, locus YKL085W, strain MDH1 (second series), stronger effect = lower value 0.995 | S. cerevisiae deletion strains, locus YKL085W, strain MDH1, stronger effect = lower value 0.995 | S. cerevisiae deletion strains, locus YKL160W, strain elf1, stronger effect = lower value 0.996 | S. cerevisiae deletion strains, locus YKL190W, strain CNB1, stronger effect = lower value 0.988 | S. cerevisiae deletion strains, locus YKR001C, strain vps1, stronger effect = lower value 0.988 | S. cerevisiae deletion strains, locus YKR026C, strain gcn3, stronger effect = lower value 0.992 | S. cerevisiae deletion strains, locus YKR091W, strain srl3, stronger effect = lower value 0.989 | S. cerevisiae deletion strains, locus YLL001W, strain dnm1, stronger effect = lower value 0.985 | S. cerevisiae deletion strains, locus YLL026W, stronger effect = lower value 0.987 | S. cerevisiae deletion strains, locus YLL041C, strain sdh2, stronger effect = lower value 0.993 | S. cerevisiae deletion strains, locus YLR027C, strain aat2, stronger effect = lower value 0.987 | S. cerevisiae deletion strains, locus YLR039C, strain RIC1, stronger effect = lower value 0.983 | S. cerevisiae deletion strains, locus YLR058C, strain SHM2, stronger effect = lower value 0.978 | S. cerevisiae deletion strains, locus YLR102C, strain apc9, stronger effect = lower value 0.989 | S. cerevisiae deletion strains, locus YLR113W, strain HOG1, stronger effect = lower value 0.952 | S. cerevisiae deletion strains, locus YLR221C, strain rsa3, stronger effect = lower value 0.991 | S. cerevisiae deletion strains, locus YLR258W, strain gsy2, stronger effect = lower value 0.993 | S. cerevisiae deletion strains, locus YLR262C, strain YPT6 (second series), stronger effect = lower value 1.01 | S. cerevisiae deletion strains, locus YLR262C, strain YPT6, stronger effect = lower value 0.973 | S. cerevisiae deletion strains, locus YLR268W, strain sec22, stronger effect = lower value 0.986 | S. cerevisiae deletion strains, locus YLR320W, strain mms22, stronger effect = lower value 0.997 | S. cerevisiae deletion strains, locus YLR330W, strain CHS5, stronger effect = lower value 0.998 | S. cerevisiae deletion strains, locus YLR342W, strain FKS1 (second series), stronger effect = lower value 1.09 | S. cerevisiae deletion strains, locus YLR342W, strain FKS1, stronger effect = lower value 0.992 | S. cerevisiae deletion strains, locus YLR357W, strain rsc2, stronger effect = lower value 0.992 | S. cerevisiae deletion strains, locus YLR370C, strain arc18, stronger effect = lower value 0.992 | S. cerevisiae deletion strains, locus YLR371W, strain rom2, stronger effect = lower value 1 | S. cerevisiae deletion strains, locus YLR384C, strain iki3, stronger effect = lower value 0.99 | S. cerevisiae deletion strains, locus YLR418C, strain cdc73, stronger effect = lower value 1.01 | S. cerevisiae deletion strains, locus YML016C, strain PPZ1, stronger effect = lower value 0.992 | S. cerevisiae deletion strains, locus YML032C, strain rad52, stronger effect = lower value 0.98 | S. cerevisiae deletion strains, locus YML120C, strain ndi1, stronger effect = lower value 0.988 | S. cerevisiae deletion strains, locus YML124C, strain tub3, stronger effect = lower value 0.985 | S. cerevisiae deletion strains, locus YMR058W, strain fet3, stronger effect = lower value 0.988 | S. cerevisiae deletion strains, locus YMR078C, strain ctf18, stronger effect = lower value 0.989 | S. cerevisiae deletion strains, locus YMR125W, strain sto1, stronger effect = lower value 0.998 | S. cerevisiae deletion strains, locus YMR129W, stronger effect = lower value 0.998 | S. cerevisiae deletion strains, locus YMR205C, strain PFK2, stronger effect = lower value 0.994 | S. cerevisiae deletion strains, locus YMR223W, strain ubp8, stronger effect = lower value 1.01 | S. cerevisiae deletion strains, locus YMR231W, strain pep5, stronger effect = lower value 1 | S. cerevisiae deletion strains, locus YMR307W, strain GAS1, stronger effect = lower value 1.07 | S. cerevisiae deletion strains, locus YNL067W, strain RPL9B, stronger effect = lower value 0.97 | S. cerevisiae deletion strains, locus YNL071W, strain lat1, stronger effect = lower value 0.987 | S. cerevisiae deletion strains, locus YNL183C, strain NPR1, stronger effect = lower value 0.939 | S. cerevisiae deletion strains, locus YNL209W, strain ssb2, stronger effect = lower value 0.999 | S. cerevisiae deletion strains, locus YNL233W, strain BNI4, stronger effect = lower value 0.995 | S. cerevisiae deletion strains, locus YNL248C, strain rpa49, stronger effect = lower value 0.988 | S. cerevisiae deletion strains, locus YNL250W, strain rad50, stronger effect = lower value 0.991 | S. cerevisiae deletion strains, locus YNL271C, strain bni1, stronger effect = lower value 0.986 | S. cerevisiae deletion strains, locus YNL298W, strain CLA4, stronger effect = lower value 0.989 | S. cerevisiae deletion strains, locus YNL307C, strain MCK1, stronger effect = lower value 0.983 | S. cerevisiae deletion strains, locus YNL322C, strain KRE1 (second series), stronger effect = lower value 0.989 | S. cerevisiae deletion strains, locus YNR049C, strain mso1, stronger effect = lower value 0.993 | S. cerevisiae deletion strains, locus YNR052C, strain pop2, stronger effect = lower value 0.998 | S. cerevisiae deletion strains, locus YOL006C, strain TOP1, stronger effect = lower value 0.932 | S. cerevisiae deletion strains, locus YOL012C, strain htz1 1.06 | S. cerevisiae deletion strains, locus YOL147C, strain pex11, stronger effect = lower value 1 | S. cerevisiae deletion strains, locus YOR001W, strain rrp6, stronger effect = lower value 0.985 | S. cerevisiae deletion strains, locus YOR061W, strain CKA2, stronger effect = lower value 0.973 | S. cerevisiae deletion strains, locus YOR069W, strain VPS5, stronger effect = lower value 0.998 | S. cerevisiae deletion strains, locus YOR070C, strain gyp1, stronger effect = lower value 0.995 | S. cerevisiae deletion strains, locus YOR080W, strain dia2, stronger effect = lower value 0.989 | S. cerevisiae deletion strains, locus YOR083W, strain WHI5, stronger effect = lower value 0.993 | S. cerevisiae deletion strains, locus YOR106W, strain vam3, stronger effect = lower value 0.995 | S. cerevisiae deletion strains, locus YOR136W, strain idh2, stronger effect = lower value 0.98 | S. cerevisiae deletion strains, locus YOR144C, strain elg1, stronger effect = lower value 0.999 | S. cerevisiae deletion strains, locus YOR184W, strain ser1, stronger effect = lower value 0.972 | S. cerevisiae deletion strains, locus YOR231W, strain MKK1, stronger effect = lower value 0.965 | S. cerevisiae deletion strains, locus YOR265W, strain rbl2, stronger effect = lower value 0.992 | S. cerevisiae deletion strains, locus YOR270C, strain vph1, stronger effect = lower value 0.966 | S. cerevisiae deletion strains, locus YOR290C, strain snf2, stronger effect = lower value 0.989 | S. cerevisiae deletion strains, locus YOR316C, strain cot1, stronger effect = lower value 0.979 | S. cerevisiae deletion strains, locus YPL051W, strain arl3, stronger effect = lower value 0.989 | S. cerevisiae deletion strains, locus YPL078C, strain atp4, stronger effect = lower value 0.99 | S. cerevisiae deletion strains, locus YPL106C, strain sse1, stronger effect = lower value 0.967 | S. cerevisiae deletion strains, locus YPL240C, strain hsp82, stronger effect = lower value 0.997 | S. cerevisiae deletion strains, locus YPL241C, strain CIN2, stronger effect = lower value 0.998 | S. cerevisiae deletion strains, locus YPL256C, strain CLN2, stronger effect = lower value 0.968 | S. cerevisiae deletion strains, locus YPR119W, strain clb2, stronger effect = lower value 0.99 | S. cerevisiae deletion strains, locus YPR141C, strain kar3, stronger effect = lower value 0.988 | S. cerevisiae deletion strains, locus YPR163C, strain tif3, stronger effect = lower value 0.998 | S. cerevisiae deletion strains, locus YPR167C, strain met16, stronger effect = lower value 0.999 | S. cerevisiae deletion strains, strain wtn01, stronger effect = lower value 1.02 | S. cerevisiae strains, strain wild type, stronger effect = lower value 0.988
